From PubChem BioAssay come the findings set out here.

One assay has as its target Albumin (Bos taurus) (UniProt P02769). Description: compounds binding labelled BSA control protein – biochemical, small-molecule microarray, Alexa647 label, 635/667 nm fluorescence, artefact control for SMM control protein annotation, profiling panel (AID 1118).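 Further: score merges 667 nm emission intensity and signal-to-noise per printed compound spot.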 Conditions: BSA-A647 binding, fluorescence 635 nm, higher = more signal.
Assay [1] can be described thus: probe aXIP binding to arrayed compounds – biochemical, NeuroSMM set, 635/667 nm fluorescence, primary screen (AID 1119).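 Further: probe is the protein aXip251-270 applied at 1 µg/mL to compound-printed slides; binding of probe to printed compounds measured as 667 nm fluorescence plus signal to noise.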 The note with it: small-molecule microarray, higher = more signal, called active from +8 up or from −8 down.
The nature of assay [2]: probe aNOTCH3 binding on compound microarray – biochemical, small-molecule microarray, 635/667 nm fluorescence, primary screen (AID 1120).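 Further: probe is a biotin-tagged antibody raised against NOTCH3 rather than NOTCH3 protein; score merges spot fluorescence near 667 nm with spot signal to noise.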 Conditions: higher = more signal.
A short description of assay [3]: probe aNOTCH2 binding on compound microarray – biochemical, small-molecule microarray, 635/667 nm fluorescence, primary screen (AID 1121).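 Further: score merges feature fluorescence read at 667 nm with its signal to noise.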 Conditions: higher = more signal.
The target in assay [4] is Carbonic anhydrase 2 (Homo sapiens) (UniProt P00918). Briefly: compounds binding carbonic anhydrase 2 – biochemical, small-molecule microarray, Alexa647-labelled CAII, profiling panel (AID 1122). Conditions: CAII-A647 binding fluorescence, higher = more signal.
Assay [5] is described as follows: COS7 lysate on small-molecule microarray, probe aHis, 635 nm (AID 1123).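 Further: z-score combines 667nm fluorescence intensity with signal-to-noise per printed compound spot.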 Conditions: COS7 cell lysate, fluorescence, higher = more signal.
The nature of assay [6]: probe aLAP1 signal on lysate-treated microarray – cell lysate, small-molecule microarray, COS7 lysate, primary screen (AID 1124).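 Further: lysate comes from COS7 cells expressing LAP1 and is applied at 0.3 µg/mL; score merges spot fluorescence near 667 nm with signal-to-noise over triplicate slides.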 The note with it: probe aLAP1, fluorescence, higher = more signal.
For another assay, the system named is Sam68 (KHDRBS1). Description: compounds binding KHDRBS1 protein – biochemical, small-molecule microarray, 635 nm fluorescence, primary screen (AID 1125).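 Further: score merges 667 nm channel intensity with signal to noise over triplicate slides.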 Conditions: higher = more signal.
Assay [7] relates to Chordin-like protein 2 (CHRDL2). Description: compounds binding chordin-like 2 – biochemical, small-molecule microarray, 635 nm fluorescence, primary screen (AID 1126).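 Further: printed compound slides probed with Chrdl2 protein at 4 µg/mL for 1 h at 4 C; score merges 667 nm emission intensity with signal to noise over three replicate slides.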 The note with it: fluorescence 635 nm, higher = more signal.
In assay [8] the target is Concanavalin-A (Canavalia ensiformis) (UniProt P02866). Briefly: compounds binding concanavalin A lectin – biochemical, small-molecule microarray, Alexa647 label, 635 nm, artefact control for SMM control protein annotation, primary screen (AID 1127).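 Further: z combines 667 nm emission intensity with signal-to-noise across three replicate slides.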 The note with it: ConA-A647 binding fluorescence, higher = more signal.
Assay [9] is described as follows: compounds binding Alexa647 anti-His antibody – biochemical, small-molecule microarray, 635 nm fluorescence, artefact control for SMM control protein annotation, primary screen (AID 1128).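 Further: score merges feature fluorescence with signal-to-noise for each printed compound spot.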 The note with it: higher = more signal.
Assay [10] relates to Human papillomavirus type 1a E7 protein (residues 1-88). Briefly: HPV1a E7 small-molecule binders, primary screen, biochemical, small-molecule microarray, residues 1-88, 635 nm (AID 1129). The note with it: small-molecule microarray binding, fluorescence 635 nm; higher = more signal.
The target in assay [11] is Focal adhesion kinase 1 (Homo sapiens) (UniProt Q05397). Briefly: PTK2 protein binding on printed compound slides – biochemical, small-molecule microarray, 635/667 nm fluorescence, BSA, DTT, primary screen (AID 1130).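 Further: composite of spot emission at 667 nm and signal to noise over triplicate slides.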 The note with it: 635 nm fluorescence, higher = more signal.
Assay [12] deals with Fibrinogen (Alexa647-labelled). Briefly: Alexa647-fibrinogen binding to printed small molecules – biochemical, small-molecule microarray, 635/667 nm fluorescence, artefact control for SMM control-protein annotation, profiling panel (AID 1131).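 Further: z-score merges 667 nm fluorescence with per-spot signal-to-noise over triplicate slides.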 Conditions: fibrinogen-A647 binding fluorescence, higher = more signal.
The target of assay [13] is Follistatin (Homo sapiens) (UniProt P19883). Description: FST protein binding to printed compounds – biochemical, small-molecule microarray, 635/667 nm fluorescence, primary screen (AID 1132). The note with it: 635 nm fluorescence, higher = more signal.
For assay [14], the target named is Fibroblast growth factor 2 (Homo sapiens) (UniProt P09038). Description: basic fibroblast growth factor binding to printed compounds – biochemical, small-molecule microarray, 635/667 nm fluorescence, primary screen (AID 1133). Conditions: FGF2, fluorescence 635/667, higher = more signal.
A short description of assay [15]: JC-1 mitochondrial potential readout, lung cancer cells – cell-based, A549, JC-1 fluorescence, basal, 24 h, 100 nL, profiling panel (AID 1138).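 Further: A549 lung adenocarcinoma cells under basal conditions with no added stimulus; test concentration not given here.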 The note with it: higher = more signal.
The next assay relates to Lefty1. Description: Lefty1 protein binding to printed compounds – biochemical, small-molecule microarray, 635/667 nm fluorescence, primary screen (AID 1139). Conditions: fluorescence 635/667, higher = more signal.
Assay [16] has as its system wheat germ agglutinin (Triticum aestivum), Alexa647-labelled. Description: Alexa647-WGA lectin binding to printed small molecules – biochemical, small-molecule microarray, 635/667 nm fluorescence, artefact control for SMM control-protein annotation, profiling panel (AID 1140).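 Further: score merges 667 nm feature emission with signal to noise over triplicate slides.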 The note with it: WGA-A647 binding, 635 nm fluorescence, higher = more signal.
Assay [17] addresses Luciferin 4-monooxygenase (Photinus pyralis) (UniProt P08659). Briefly: inhibition of purified Photinus pyralis luciferase – biochemical, luminescence, purified enzyme, 2006 set, primary screen (AID 1141).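 Further: cell-free assay with purified firefly luciferase at 100 ng per well in PBS; test concentration not given here.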 Conditions: purified firefly luciferase, SteadyGlo luminescence, 30 min; higher = more signal, called active from +8 up or from −8 down.

Molecules are shown by their SMILES. Calls of active or inactive are those of the source.

Luciferin 4-monooxygenase (Photinus pyralis), sequence (P08659 whole entry, looked up): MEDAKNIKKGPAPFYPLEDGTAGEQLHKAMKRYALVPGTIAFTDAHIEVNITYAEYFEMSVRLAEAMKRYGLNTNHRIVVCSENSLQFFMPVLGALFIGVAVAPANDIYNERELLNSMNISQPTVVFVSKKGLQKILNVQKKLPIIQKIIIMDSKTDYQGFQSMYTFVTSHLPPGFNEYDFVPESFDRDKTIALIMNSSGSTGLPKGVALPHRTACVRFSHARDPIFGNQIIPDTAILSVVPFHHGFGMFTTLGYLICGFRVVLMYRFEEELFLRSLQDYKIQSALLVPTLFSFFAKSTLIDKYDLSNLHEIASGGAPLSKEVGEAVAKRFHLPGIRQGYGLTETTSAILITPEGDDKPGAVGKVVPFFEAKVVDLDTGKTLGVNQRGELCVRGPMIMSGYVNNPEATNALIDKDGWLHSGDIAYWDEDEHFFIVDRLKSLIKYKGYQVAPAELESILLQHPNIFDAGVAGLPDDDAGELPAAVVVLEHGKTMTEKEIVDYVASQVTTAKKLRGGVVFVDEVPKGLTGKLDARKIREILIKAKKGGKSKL
Fibroblast growth factor 2 (Homo sapiens), sequence (P09038 whole entry, looked up): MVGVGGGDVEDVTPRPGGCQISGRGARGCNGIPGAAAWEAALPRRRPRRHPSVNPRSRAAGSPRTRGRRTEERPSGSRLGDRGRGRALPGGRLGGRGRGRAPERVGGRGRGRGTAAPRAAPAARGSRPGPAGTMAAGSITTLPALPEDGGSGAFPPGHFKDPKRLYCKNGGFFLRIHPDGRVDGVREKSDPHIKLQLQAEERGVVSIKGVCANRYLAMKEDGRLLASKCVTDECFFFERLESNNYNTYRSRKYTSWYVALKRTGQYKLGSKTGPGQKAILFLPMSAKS
Concanavalin-A (Canavalia ensiformis), sequence (P02866 whole entry, looked up): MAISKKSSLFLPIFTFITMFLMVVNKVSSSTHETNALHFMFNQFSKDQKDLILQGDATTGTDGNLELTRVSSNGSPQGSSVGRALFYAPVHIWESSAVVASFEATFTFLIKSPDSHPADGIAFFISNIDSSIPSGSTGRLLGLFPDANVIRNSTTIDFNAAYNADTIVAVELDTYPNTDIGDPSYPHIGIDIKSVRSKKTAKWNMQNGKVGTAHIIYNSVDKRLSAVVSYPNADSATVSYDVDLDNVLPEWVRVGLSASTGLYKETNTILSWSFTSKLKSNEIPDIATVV
Focal adhesion kinase 1 (Homo sapiens), sequence (Q05397 whole entry, looked up): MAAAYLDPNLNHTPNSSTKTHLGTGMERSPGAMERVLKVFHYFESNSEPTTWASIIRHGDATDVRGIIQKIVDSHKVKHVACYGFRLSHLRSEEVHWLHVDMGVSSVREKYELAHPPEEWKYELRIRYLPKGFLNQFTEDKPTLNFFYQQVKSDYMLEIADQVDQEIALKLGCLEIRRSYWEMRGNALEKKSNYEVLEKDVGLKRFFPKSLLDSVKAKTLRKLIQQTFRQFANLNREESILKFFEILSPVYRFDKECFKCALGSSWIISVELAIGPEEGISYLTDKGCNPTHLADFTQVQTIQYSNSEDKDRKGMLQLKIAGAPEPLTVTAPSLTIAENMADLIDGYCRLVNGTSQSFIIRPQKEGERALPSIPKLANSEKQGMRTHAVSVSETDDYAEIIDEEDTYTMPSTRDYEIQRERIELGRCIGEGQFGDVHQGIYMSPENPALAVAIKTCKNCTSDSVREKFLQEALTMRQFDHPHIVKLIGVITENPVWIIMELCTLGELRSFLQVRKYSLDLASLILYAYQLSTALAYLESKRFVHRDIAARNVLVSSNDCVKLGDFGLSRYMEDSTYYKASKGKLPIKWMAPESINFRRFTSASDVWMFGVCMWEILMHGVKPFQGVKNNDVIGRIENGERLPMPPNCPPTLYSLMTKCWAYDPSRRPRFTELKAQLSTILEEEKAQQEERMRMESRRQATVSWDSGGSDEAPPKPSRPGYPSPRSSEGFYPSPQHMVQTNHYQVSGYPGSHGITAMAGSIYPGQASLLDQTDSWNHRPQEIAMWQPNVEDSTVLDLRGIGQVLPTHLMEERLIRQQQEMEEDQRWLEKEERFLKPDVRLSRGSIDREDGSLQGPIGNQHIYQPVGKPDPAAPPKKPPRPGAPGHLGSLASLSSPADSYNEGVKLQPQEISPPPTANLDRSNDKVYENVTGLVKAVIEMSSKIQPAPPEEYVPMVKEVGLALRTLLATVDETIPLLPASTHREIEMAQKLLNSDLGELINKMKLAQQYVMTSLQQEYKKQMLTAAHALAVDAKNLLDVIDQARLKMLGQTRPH
Albumin (Bos taurus), sequence (P02769 whole entry, looked up): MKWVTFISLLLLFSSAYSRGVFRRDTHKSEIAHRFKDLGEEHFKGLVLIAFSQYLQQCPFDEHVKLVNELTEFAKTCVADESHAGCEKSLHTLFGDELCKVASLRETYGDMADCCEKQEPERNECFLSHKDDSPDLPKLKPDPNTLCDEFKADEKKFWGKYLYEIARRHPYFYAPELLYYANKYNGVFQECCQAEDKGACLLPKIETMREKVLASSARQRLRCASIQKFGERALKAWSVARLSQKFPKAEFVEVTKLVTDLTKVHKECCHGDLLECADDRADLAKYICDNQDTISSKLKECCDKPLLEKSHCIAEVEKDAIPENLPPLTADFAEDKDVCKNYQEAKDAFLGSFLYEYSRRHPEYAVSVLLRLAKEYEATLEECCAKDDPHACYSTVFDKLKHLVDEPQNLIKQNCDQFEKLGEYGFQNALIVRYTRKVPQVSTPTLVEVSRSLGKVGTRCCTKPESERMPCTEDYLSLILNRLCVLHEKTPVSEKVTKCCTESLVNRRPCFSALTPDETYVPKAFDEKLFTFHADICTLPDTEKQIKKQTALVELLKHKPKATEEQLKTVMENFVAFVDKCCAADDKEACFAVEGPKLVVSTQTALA
Follistatin (Homo sapiens), sequence (P19883 whole entry, looked up): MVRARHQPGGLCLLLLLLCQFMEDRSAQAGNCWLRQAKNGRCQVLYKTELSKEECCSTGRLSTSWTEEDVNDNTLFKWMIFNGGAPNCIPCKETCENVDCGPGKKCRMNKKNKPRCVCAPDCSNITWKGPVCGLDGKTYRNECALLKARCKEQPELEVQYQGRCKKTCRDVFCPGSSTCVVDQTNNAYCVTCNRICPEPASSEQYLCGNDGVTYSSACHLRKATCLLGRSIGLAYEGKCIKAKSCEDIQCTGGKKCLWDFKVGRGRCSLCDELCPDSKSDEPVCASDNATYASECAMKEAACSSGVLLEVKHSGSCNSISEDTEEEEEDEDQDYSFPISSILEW

Turning to `C=C(C)[C@@H]1CC=C(C(O)C2C=CC3C(=O)NC(=O)C3N2Nc2ccccn2)CC1` (stereo not given in full), the composite z-score with Albumin (Bos taurus) was -0.27; in assay [2] it was 0.441; in assay [3] it was 0.0179; in assay [4], 0.809; in [5], 1.37; in [6] it was 0.759. The composite z-score with Sam68 (KHDRBS1) is 1.31; in assay [7], 1.61; in [8], 1.14; in assay [9], 2.31; in assay [10] it was 1.15; in [11] it was -0.167. Besides, the composite z-score in assay [12] is 1.02; in assay [13], 1.58; in assay [14], 1.92; in the assay on Lefty1, 1.75; in assay [16] it was 0.842. The composite Z-score in [1] is 0.804 (inactive). Further, the figures for the z-score in [15] and in assay [17] were 0.781 and -0.332 (inactive), respectively.
On to `O=C1O[C@@H](c2ccccc2)[C@@H](c2ccccc2)N2[C@@H](c3ccc(O)cc3)[C@]3(C(=O)Nc4ccc(C#CC5(O)CCCCCC5)cc43)[C@@H](C(=O)Nc3nc4ccccc4s3)[C@H]12`, for which the composite z-score came out at 0.839 in the assay with Albumin (Bos taurus); 0.173 in [2]; 0.0943 in [3]; 0.0181 in assay [4]; 1.95 in assay [5]; 0.807 in [6]. Further, the composite z-score in the assay on Sam68 (KHDRBS1) stood at 1.35; in assay [7] it was 0.896; in assay [8], 1.08; in [9], 1.87; in assay [10] it was 1.22; in [11], 0.706. The composite z-score in assay [12] was found to be 0.886; in [13] it was 1.37; in assay [14], 1.21; in the assay with Lefty1, 1.53; in assay [16] it was 1.26. For the same molecule, the composite Z-score in assay [1] was 0.751 (inactive). Moreover, the z-score in [15] is -0.901; in assay [17], -1.4 (inactive).
For `C[C@H]1COC(=O)[C@@H]2CCCN2C(=O)[C@@H](C)COC(=O)[C@@H]2CCCN2C1=O`, the composite z-score with Albumin (Bos taurus) was -0.503; in assay [2] it was -0.241; in [3], -0.108; in assay [4], -0.525; in assay [5] it was -0.99; in [6] it was -0.111. For the same molecule, the composite z-score with Sam68 (KHDRBS1) was -1.02; in assay [7] it was 0.296; in assay [8], -0.0254; in [9], -0.451; in [10] it was -0.367; in [11] it was 0.213. For the same molecule, the composite z-score was -0.135 in [12]; 0.0429 in [13]; 0.1 in [14]; 0.308 with Lefty1; -0.468 in assay [16]. For the same molecule, the composite Z-score in assay [1] was -0.221 (inactive). Further, the z-score is 1.05 in assay [15] and -0.515 (inactive) in [17].
`CCN1C(C)=C(C(=O)OC)[C@@H](c2ccccc2)N2C(=O)[C@@]3(C(=O)OC)O[C@@]12[C@@H]1C(=O)N(c2ccccc2)C(=O)[C@@H]13`: the composite z-score with Albumin (Bos taurus) is 0.846; in [2] it was -0.055; in assay [3], -0.153; in assay [4], 0.66; in assay [5] it was 0.463; in assay [6], 0.581. Moreover, the composite z-score worked out at 1.14 with Sam68 (KHDRBS1); 0.522 in assay [7]; 0.744 in assay [8]; 1.44 in [9]; 0.678 in [10]; 0.231 in assay [11]. The composite z-score in assay [12] is 0.389; in [13], 0.462; in assay [14] it was 1.51; with Lefty1 it was 1.27; in assay [16], 0.238. Further, the composite Z-score in [1] is -0.0754 (inactive). The values for the z-score in [15] and in assay [17] were 0.507 and -0.569 (inactive), respectively.
Turning to `C=CC[C@@]1(C(=O)NCC(O)CO)N=C(c2ccc(OCCCO)cc2)O[C@@H]1c1ccccc1CN=[N+]=[N-]` (stereo not given in full), the composite z-score with Albumin (Bos taurus) is 0.988; in assay [2], -0.105; in assay [3] it was -0.0759; in [4] it was 0.809; in assay [5] it was 2.98; in assay [6] it was 0.411. For the same molecule, the composite z-score with Sam68 (KHDRBS1) is 1.04; in [7], -0.834; in assay [8], -0.304; in [9], 1.55; in assay [10], 0.756; in assay [11], 0.77. Moreover, the composite z-score was 0.198 in assay [12]; 0.415 in [13]; -0.492 in [14]; -0.548 in the assay on Lefty1; 0.569 in assay [16]. In addition, in [1], the composite Z-score was 0.536 (inactive). The z-score in assay [15] is 1.37; in assay [17], -0.117 (inactive).
For `CC[C@H]1C2=C3C(CC[C@H]4C(OC)OC[C@](C)([C@@H]34)N(C(=O)OC(C)(C)C)C2)C(CO)C1CO` (stereo not given in full), the composite z-score came to 1.05 in the assay with Albumin (Bos taurus); 0.619 in [2]; 0.437 in [3]; 0.486 in assay [4]; 3.15 in assay [5]; 0.903 in [6]. In addition, the composite z-score with Sam68 (KHDRBS1) is 1.29; in assay [7], -0.656; in assay [8], 1.16; in [9], 2.26; in assay [10] it was 1.18; in assay [11], 1.47. Also, the composite z-score in [12] is 0.43; in assay [13], 0.579; in [14], -0.468; in the assay on Lefty1, -0.181; in assay [16], 1.06. The composite Z-score in [1] is 0.067 (inactive). Further, the z-score in assay [15] is 1.16; in assay [17], 0.16 (inactive).
